# Test results: PubChem BioAssay (Tox21)
# Values joined by “and” are separate entries in the source; they are usually repeats but may differ in a detail not shown here. Identical values can stand only once. A number with no mark means an inactive call. Inconclusive results are not listed. Active and inactive are the calls of the source. Unless noted, the call rests on the fitted dose curve; in most records, active means well fitted curve in the direction sought with a large enough effect in the repeat runs; inconclusive means weak or mixed curves; inactive means no such curve, though single readings can be large; an effect the other way counts as inactive or inconclusive.
# Assays:
# [1] = qHTS assay to identify small molecule agonists of H2AX (AID 1224845; active means well fitted activation curve with a large enough effect in the signal ratio in the repeat runs, not every such curve was filed as active; the % refers to the signal ratio; further: potency means the concentration at half of the fitted maximal effect)
# In short: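 Wild-type CHO-K1 cells plated overnight, then exposed 3 hr at 37C to compounds at 15 concentrations (0.76% DMSO). Lysed, then HTRF anti-pH2AX(S139)-cryptate/anti-H2AX-d2 detection after 24 hr at room temperature; emissions 665 and 620 nm.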
# [2] = qHTS assay to identify small molecule agonists of H2AX - cell viability counter screen (AID 1224847; calls by dose curve; further: nearly all actives have a fitted effect of over 30% in size; further: potency means the concentration at half of the fitted maximal effect; on activity change, negative = cytotoxicity: top concentration of the series differs between compounds)
# In short: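 After overnight plating of 1000 CHO-K1 cells per well, a 15-concentration compound series was applied for 3 hr at 37C. Luminescence from CellTiter-Glo, read following 30 min at room temperature, reflected cell viability.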
# [3] = qHTS assay to identify small molecule antagonists of the estrogen related receptor (ERR) signaling pathway from Tox21 library (AID 1224848); further: nearly all actives have a fitted effect of over 50% in size; further: potency means the concentration at half of the fitted maximal effect
# In short: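 Cells: ERR line, 2,000/well; 6 h preincubation 37 C/5% CO2. Cpd in DMSO via pin tool; 18 h, 37 C. ONE-Glo, 30 min RT, luminescence.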
# [4] = qHTS assay to identify small molecule agonists of the estrogen related receptor (ERR) signaling pathway from Tox21 library (AID 1224849; calls by dose curve; further: nearly all actives have a fitted effect of over 15% in size); settings: ERR reporter cell line, ONE-Glo luciferase, 18 h
# In short: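 We plated ERR reporter cells, waited 6 h, added compounds in DMSO by pin tool and incubated them 18 h at 37 C. ONE-Glo was then added and luminescence read after 30 min.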
# [5] = qHTS RealTime-Glo MT Cell Viability Assay in HEK293 cells - 32 hour (AID 1224868); further: nearly all actives have a fitted effect of over 50% in size; further: potency means the concentration at half of the fitted maximal effect; on activity change, negative = cytotoxic: top concentration of the series differs between compounds
# In short: (§1)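 Tox21 10K qHTS, HEK293, 600 cells/well, RealTime-Glo reagent co-dispensed with cells; 5 h preincubation, compound by pintool, 37 C, luminescence at 0–40 h.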
# [6] = A CellTox Green Cytotoxicity Assay to monitor cytotoxicity in HEK293 cells - 0 hour (AID 1224869); further: nearly all actives have a fitted effect of over 50% in size
# In short: (§2)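 Each value comes from one timepoint of a single continuous run in which HEK293 cells with CellTox Green were exposed to compound for up to 40 h at 37 C, dye fluorescence rising with cell death.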
# [7] = A CellTox Green Cytotoxicity Assay to monitor cytotoxicity in HEK293 cells - 40 hour (AID 1224871); further: nearly all actives have a fitted effect of over 45% in size; further: potency means the concentration at half of the fitted maximal effect
# In short: as §2
# [8] = qHTS RealTime-Glo MT Cell Viability Assay in HEK293 cells - 16 hour (AID 1224872); further: nearly all actives have a fitted effect of over 50% in size; further: potency means the concentration at half of the fitted maximal effect; on activity change, negative = cytotoxicity: top concentration of the series differs between compounds
# In short: as §1
# [9] = qHTS RealTime-Glo MT Cell Viability Assay in HEK293 cells - 40 hour (AID 1224874); settings: RealTime-Glo luminescence; max response: stronger effect = lower value; further: nearly all actives have a fitted effect of over 50% in size; further: potency means the concentration at half of the fitted maximal effect
# In short: (§3)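 qHTS format; HEK293 cells with NanoLuc/prosubstrate reagent, 37 C/5% CO2 for 5 h pre-dosing; compounds 23 nL in DMSO; luminescence at each time point reflects viable cells.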
# [10] = A CellTox Green Cytotoxicity Assay to monitor cytotoxicity in HEK293 cells - 24 hour (AID 1224875); further: nearly all actives have a fitted effect of over 45% in size; further: potency means the concentration at half of the fitted maximal effect
# In short: as §2
# [11] = A CellTox Green Cytotoxicity Assay to monitor cytotoxicity in HepG2 cells - 16 hour (AID 1224876); further: nearly all actives have a fitted effect of over 45% in size; further: potency means the concentration at half of the fitted maximal effect
# In short: (§4)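 Continuous culture of HepG2 cells with a membrane-impermeant DNA dye; rising fluorescence marks dead cells. Compound exposure lasted up to 40 h at 37 C, with reads every 8 h from 0 h.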
# [12] = A CellTox Green Cytotoxicity Assay to monitor cytotoxicity in HepG2 cells - 24 hour (AID 1224878); further: nearly all actives have a fitted effect of over 45% in size; further: potency means the concentration at half of the fitted maximal effect
# In short: as §4
# [13] = A CellTox Green Cytotoxicity Assay to monitor cytotoxicity in HepG2 cells - 40 hour (AID 1224879); further: nearly all actives have a fitted effect of over 40% in size
# In short: as §4
# [14] = A CellTox Green Cytotoxicity Assay to monitor cytotoxicity in HEK293 cells - 32 hour (AID 1224881); further: nearly all actives have a fitted effect of over 40% in size; further: potency means the concentration at half of the fitted maximal effect
# In short: as §2
# [15] = qHTS RealTime-Glo MT Cell Viability Assay in HepG2 cells - 24 hour (AID 1224867); further: nearly all actives have a fitted effect of over 50% in size; further: potency means the concentration at half of the fitted maximal effect
# In short: (§5)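 Cells + NanoLuc/prosubstrate dispensed (600 cells/well) → 5 h at 37 C/5% CO2 → compounds in DMSO transferred → 40 h incubation at 37 C, luminescence read at 0, 8, 16, 24, 32, 40 h.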
# [16] = qHTS RealTime-Glo MT Cell Viability Assay in HepG2 cells - 40 hour (AID 1224870); further: nearly all actives have a fitted effect of over 50% in size; further: potency means the concentration at half of the fitted maximal effect
# In short: (§6)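 HepG2 cells mixed with RealTime-Glo MT reagents (NanoLuc plus cell-permeant prosubstrate) were seeded at 600 cells/well, incubated 5 h at 37 C/5% CO2, then pinned with compounds in DMSO; nonlytic luminescence tracked viability during 40 h treatment.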
# [17] = qHTS RealTime-Glo MT Cell Viability Assay in HepG2 cells - 8 hour (AID 1224873); further: nearly all actives have a fitted effect of over 55% in size; further: potency means the concentration at half of the fitted maximal effect
# In short: as §6
# [18] = qHTS RealTime-Glo MT Cell Viability Assay in HepG2 cells - 32 hour (AID 1224877); further: nearly all actives have a fitted effect of over 55% in size; further: potency means the concentration at half of the fitted maximal effect
# In short: as §5
# [19] = qHTS RealTime-Glo MT Cell Viability Assay in HEK293 cells - 0 hour (AID 1224880)
# In short: as §3
# On the % scale 0 is the no-effect control and ±100 the full control effect.
smiles,measurement,setting,value
Cc1ccc(S(=O)(=O)Oc2ccc(N=Nc3ccc(-c4ccc(N=Nc5c(O)ccc6cc(S(=O)(=O)O)cc(S(=O)(=O)O)c56)c(C)c4)cc3C)cc2)cc1,Potency,[1],inactive
same,Potency,[2],45.2 µM (active) and 29.3 µM (active)
same,Potency,[3],27.4 µM (active)
same,"activity change, positive = activation",[4]; at 42.5 µM (top of the series),-13.6%
same,"activity change, positive = activation",[4]; at 92.4 µM (top of the series),-34.2%
same,Potency,[5],inactive
same,Potency,[6],inactive
same,Potency,[7],inactive
same,Potency,[8],inactive
same,max response,[9],-0.0985%
same,Potency,[10],inactive
same,Potency,[11],inactive
same,Potency,[12],inactive
same,Potency,[13],inactive
same,Potency,[14],inactive
CCCNC(C)C(=O)Nc1ccccc1C (stereo not given),Potency,[1],inactive
same,Potency,[2],inactive
same,Potency,[15],inactive
same,Potency,[6],inactive
same,Potency,[16],inactive
same,Potency,[7],inactive
same,Potency,[8],inactive
same,Potency,[17],inactive
same,max response,[9],-3.34%
same,Potency,[10],inactive
same,Potency,[11],inactive
same,Potency,[18],inactive
same,Potency,[12],inactive
same,Potency,[13],inactive
same,Potency,[19],inactive
same,Potency,[14],inactive
NC(Cc1ccc(Cl)cc1)C(=O)O (stereo not given),activation (H2AX phosphorylation),[1],-0.212% [at 0.582 µM]
same,"activity change, negative = cytotoxicity",[2],-0.321% [at 0.582 µM]
same,"activity, negative = inhibition",[3],-15% [at 0.349 µM]
same,"activity change, positive = activation",[4]; at 0.349 µM (top of the series),-8.03%
same,"activity change, negative = cytotoxicity",[15],0.0518% [at 0.29 µM]
same,"activity change, negative = cytotoxic",[5],11.7% [at 0.29 µM]
same,cytotoxicity,[6],-2.12% [at 0.29 µM]
same,"activity change, negative = cytotoxic",[16],0.881% [at 0.29 µM]
same,cytotoxicity increase,[7],-8.99% [at 0.29 µM]
same,"activity change, negative = cytotoxicity",[8],9.16% [at 0.29 µM]
same,"viability change, negative = cytotoxic",[17],-7.98% [at 0.29 µM]
same,max response,[9],10.5%
same,activity change,[10],"-5.17% [at 0.29 µM, stronger effect = higher value]"
same,cytotoxicity increase,[11],-4.84% [at 0.29 µM]
same,"activity change, negative = cytotoxic",[18],0.542% [at 0.29 µM]
same,cytotoxicity,[12],-5.86% [at 0.29 µM]
same,cytotoxicity increase,[13],-9.84% [at 0.29 µM]
same,"activity change, negative = cytotoxicity",[19],12.3% [at 0.29 µM]
same,cytotoxicity increase,[14],-6.93% [at 0.29 µM]
CC1=CC(=O)c2ccccc2C1=O,Potency,[1],40.1 µM (active)
same,Potency,[2],40.1 µM (active)
same,Potency,[3],43.3 µM (active)
same,"activity change, positive = activation",[4]; at 42.5 µM (top of the series),-26.5%
same,"activity change, positive = activation",[4]; at 92.4 µM (top of the series),-78.8%
same,Potency,[15],43.6 µM (active)
same,Potency,[5],15.5 µM (active)
same,Potency,[6],inactive
same,Potency,[16],49 µM (active)
same,Potency,[7],21.9 µM (active) and 23.9 µM (active)
same,Potency,[8],13.8 µM (active) and 23.9 µM (active)
same,Potency,[17],38.9 µM (active)
same,Potency,[9],15.5 µM (active)
same,Potency,[10],24.5 µM (active) and 26.8 µM (active)
same,Potency,[11],49 µM (active) and 26.8 µM (active)
same,Potency,[18],49 µM (active)
same,Potency,[12],43.6 µM (active) and 26.8 µM (active)
same,Potency,[14],19.5 µM (active) and 26.8 µM (active)
O=C1NCC2(CCN(CCc3ccccc3)CC2)O1,Potency,[1],inactive
same,Potency,[2],inactive
same,Potency,[15],inactive
same,Potency,[5],inactive
same,Potency,[6],inactive
same,Potency,[16],inactive
same,Potency,[7],inactive
same,Potency,[8],inactive
same,Potency,[17],inactive
same,max response,[9],2.88%
same,Potency,[10],inactive
same,Potency,[11],inactive
same,Potency,[18],inactive
same,Potency,[12],inactive
same,Potency,[13],inactive
same,Potency,[19],inactive
same,Potency,[14],inactive
